Our source for the activation values is PubChem BioAssay AID652126 (The Scripps Research Institute Molecular Screening Center, 2013).

The campaign covered roughly 370,000 compounds. About 3,700 (1%) were called active. Shown is part of a subset that was picked to be rich in actives. Values without a mark were called inactive.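 The calls were made as follows: active = activation above the mean over all tested compounds plus 3 SD (cut at about 0.9% in these data); inactive = the rest.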

The test relates to Nuclear hormone receptor DAF-12 (Strongyloides stercoralis). Description: S. stercoralis DAF-12 nuclear receptor activators, primary screen, cell-based, luminescence, HEK293, GRIP1 co-expression, lit1-tk-luc (AID 652126).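 Also: 0% = DMSO-only wells and 100% = 3 µM delta7-dafachronic acid wells.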 Particulars: HEK293 ssDAF-12/GRIP1 lit1-tk-luc reporter, at 6.8 µM, active compounds read high, % of 3 µM dafachronic acid response.
For `Cc1ccc(NC(=S)NNC(=O)CSc2nnc(SCc3ccccc3Cl)s2)cc1`, the activation was -1.2%. Under `NC(=O)c1c(NC(=O)c2ccccc2)sc2c1CCCC2` stands 2.15% (active); under `O=C(OC12CCCN(C1)/C(=C/c1ccccc1)C2)c1ccco1` (stereo not drawn), -0.69%. Turning to `CC1CCN(c2ccc(C(=O)O)cc2NS(=O)(=O)c2ccc(Br)s2)CC1`, the activation was -1.7%.

Turning to `CCCCCCCCNS(=O)(=O)/C=C/c1cc(C)ccc1CNC(=O)OC(C)(C)C`, the activation was -2.15%. Under `CCOC(=O)C1=C(C)NC2=C(C(=O)CC(C)(C)C2)C1c1ccc2c(c1)OCO2` (stereo not drawn) stands -1.32%; under `COc1ccc(Cn2ccc3ccc(-c4ccc5ccn(Cc6ccccc6C)c5c4)cc32)cc1`, -0.43%. For `CCOC(=O)c1csc(NC(=O)C2CCCN(S(=O)(=O)c3ccc(Cl)s3)C2)n1` (stereo not drawn), the activation was -2.1%. In the case of `O=C(CCS(=O)(=O)c1ccccc1)Nc1ccc(Cl)c(Cl)c1`, the activation was -1.34%. On to `O=C(NC1CCC1)c1ccc(C#Cc2cccc(F)c2)c[n+]1[O-]`, for which the activation was -1.07%. With `CCOC(=O)N1CCC(N2Cc3cccc(C(=O)Nc4ccc(S(=O)(=O)N(CC)CC)cc4)c3C2=O)CC1`, the activation is -1.26%. As for `O=C(C1CCN(S(=O)(=O)c2ccccc2)CC1)N1CCN(C2CCCCC2)CC1`, the activation was -1.32%.

On to `C=CCN1C(=O)[C@H](CC(=O)N2CCN(C(=O)OCC)CC2)[C@@]2(C(=O)OCC)CCCC=C12`, for which the activation was -0.45%. `CC(NC(=O)c1ccccc1SCC(=O)N1CCCC1)c1ccccc1` (stereo not drawn): the activation is -0.47%.

Turning to `O=S(=O)(c1ccc2c(c1)OCCCO2)N1CCN(S(=O)(=O)c2c(F)cccc2F)CC1`, the activation is -0.38%.

Regarding `Cc1c(NC(=O)C(=O)N/N=C/c2cccs2)c(=O)n(-c2ccccc2)n1C`, the activation was -1.41%. Under `COCCCNC(=O)C[C@H]1C[C@@]2(C(=O)OC)C(=C[C@H](C(C)(C)C)O[C@@H]2C)N(Cc2ccc(Cl)cc2Cl)C1=O` stands -0.31%. With `Cc1nn(CCOc2ccccc2)c(=O)n1-c1ccccc1F`, the activation is 1.79% (active). As for `CCCc1nc2c3ccccc3ccn2c1Cc1ccccc1C(F)(F)F`, the activation is 1.29% (active). Take `O=S(=O)(NC1CCCCC1)c1ccc(F)c2ccccc12`: the activation was -1.61%. Next, `COc1ccc(NCCc2ccccn2)cc1`: 1.17% (active); `CC/C(O)=C1\C(=O)CC(C)(C)CC1=NCCc1nc2ccccc2[nH]1`: -1.35%.

For the compound `COC(=O)Cc1cc(=O)oc2c(C)c(O)ccc12`, the activation was -1%.

Consider `O=C(Nc1nnc(-c2ccccc2)o1)c1cccc(S(=O)(=O)N2CCOCC2)c1`, for which the activation was -0.75%. On to `O=C1CC[C@@]23CCCN2C(=O)CCC[C@H]3[C@H]1Cc1ccccc1`, for which the activation was -1.31%. Regarding `COCCCNc1nc2ccccc2nc1NS(=O)(=O)c1ccc(F)cc1`, the activation was -0.23%. Regarding `CCOC(=O)[C@]12CCCC3=C1N(CCC3)C(=O)[C@@H](CC(=O)NCC13CC4CC(CC(C4)C1)C3)C2`, the activation was -0.93%.

Consider `COc1ccc(C(=O)Nc2sc(C)c(C)c2CN2CCOCC2)cc1`, for which the activation is 1.65% (active). `Cc1ccc(S(=O)(=O)N2CCOCC2)cc1C(=O)OC1CCCCC1=O` (stereo not drawn): the activation is 1.21% (active). `Cc1ccc(-n2cc3ccc([N+](=O)[O-])cc3n2)cc1`: the activation is 1.77% (active). Next, `COc1ccc(N2CCN(CCNS(=O)(=O)c3ccc(C(C)(C)C)cc3)CC2)cc1`: -0.72%.

Consider `O=C(CSc1nc2ccccc2n1Cc1ccccc1)NNC(=S)Nc1ccccc1`, for which the activation is -1.45%. On to `CCCCOCCCNC(=O)C[C@H]1C[C@@]2(C(=O)OC)C(=C[C@H](COCc3ccccc3)O[C@@H]2C)N(Cc2cccc3ccccc23)C1=O`, for which the activation was -1.25%. On to `Cc1cccc(NC(=O)c2cccc(C(=O)Nc3cccc(C)c3C)n2)c1C`, for which the activation is -0.53%. On to `COc1ccc(-n2c(SCC(=O)Nc3ccc4cn[nH]c4c3)nnc2-c2cccnc2)cc1`, for which the activation is -1.16%.

For `CCC(=O)Nc1ccc2c(c1)C(=O)N(C)[C@@H]1CC[C@@H](CC(=O)NCCc3ccccc3)O[C@H]1CO2`, the activation is -0.55%. Take `COC(=O)C1CCN(C(=O)COC(=O)c2cc(S(=O)(=O)N3CCOCC3)ccc2C)CC1`: the activation was -1.23%.

As for `COC(=O)CC1CCc2cc(C)cc(C(CC(C)C)NC(=O)[C@H](CC(C)C)NC(=O)OCc3ccccc3)c2O1` (stereo partly drawn), the activation was -1.68%.

`O=C(Nc1ccc2sc3ccccc3c(=O)c2c1)c1ccccc1Cl`: the activation is 1.16% (active). With `Cc1cc(S(=O)(=O)N2CCOCC2)ccc1OCC(=O)Nc1cccc(C(F)(F)F)c1`, the activation is -1.62%. Next, `CN(C)Cc1cn(-c2ccc(-c3noc4c3C(=O)N(CC(=O)N3CCOCC3)CC4)cc2)nn1`: -0.67%; `CCOC(=O)[C@]12CCCCC/C=C\1N(Cc1ccc(OC)cc1)C(=O)[C@H]2CC(=O)N1CCOCC1`: -0.98%; `Cc1cnc(NC(=O)c2ccc(Cl)nc2)s1`: 1.34% (active). On to `Cc1cccc(NC(=O)/C=C/c2ccc3c(c2)OCO3)n1`, for which the activation is 1.53% (active). Consider `CN1C(=O)/C(=C\c2cc(Br)cs2)c2ccccc21`, for which the activation was 1.58% (active). Consider `COc1ccc(C(=O)OCCN(C)C2CN(Cc3cn(Cc4cccc(C)c4)nn3)S(=O)(=O)C2)cc1OC` (stereo not drawn), for which the activation is -0.78%.

With `Cc1cccc(/C(N)=N/OC(=O)c2ccccc2Cl)c1`, the activation was 1.96% (active).

Consider `Clc1ccc(-n2c(SC/C=C/c3ccccc3)nnc2-c2ccco2)cc1`, for which the activation is -1.68%.

In the case of `Cn1c(=O)c(Sc2ccc(Cl)cc2)c(O)c2ccccc21`, the activation is 0.04%. Regarding `Cc1ccccc1NC(=O)COC(=O)c1ccc(Sc2ncn[nH]2)c([N+](=O)[O-])c1`, the activation is -1.78%. Next, `Cc1cc(C)nc(NS(=O)(=O)c2ccc(N/C=C\C(=O)c3cccs3)cc2)n1`: 1.14% (active). Under `COc1ccc(-n2c(SCC(=O)Nc3ccccc3-c3ccccc3)nnc2-c2cccnc2)cc1` stands -1.34%; under `COC(=O)c1cccc(Cn2ccc3ccc(-c4ccc5ccn(C(=O)C6CCCCC6)c5c4)cc32)c1`, -1.1%; under `Cc1ccc(S(=O)(=O)C(C#N)c2nc3ccccc3nc2N2CCCC2)cc1C` (stereo not drawn), -0.41%. Next, `CCOC(=O)/C=C/c1ccccc1O`: -1.38%; `NC(=O)CSc1c[nH]c2ccccc12`: 1.11% (active); `Nn1c(SCC(=O)Nc2nccs2)nncc1=O`: -2.06%. With `C=CCN(C(=O)[C@@H](CCCC)[C@@H](O)c1ccc(Cl)cc1)c1ccccc1`, the activation was -1.08%. `COC(=O)[C@@]12CCCCC3=C1N(CCC3)C(=O)[C@H]2CC(=O)NCc1cccc2ccccc12`: the activation is -0.9%.

As for `CN(C)/C=C1/C(=O)Nc2ccccc21`, the activation was 1.06% (active). For the compound `CC1=NN(/C(=N\c2nnc(C)s2)Nc2ccccc2)[C@H](c2ccc(C)cc2)S1`, the activation was -1.96%. As to `COCC(=O)N1CCc2ccc(NC(=O)c3ccccc3Cl)cc2C1`, the activation was -1.31%.

For the compound `CN[C@H]1C[C@H]2c3cc(N4CCOCC4)ccc3CCN2C[C@H]1[C@H](C)O`, the activation was -1.27%. Take `Cn1ncc2c(NNC(=O)Cc3cccc4ccccc34)ncnc21`: the activation was -1.61%. With `O=C(CN1C(=O)CCS(=O)(=O)c2ccccc21)NCc1ccc(F)cc1`, the activation was -1.14%. Next, `COc1cc(/C=C/C(=O)n2cnc3ccccc32)cc(OC)c1OC`: -2.15%; `CCOC(=O)c1c(NC(=S)Nc2ccccc2C)sc2c1CCC2`: 1.91% (active). Take `Cc1c[nH]c2cccc(-c3ccc(Cl)cc3)c12`: the activation was -0.3%. As for `Cc1ccc(NC(=O)COc2coc(CN3CCc4ccccc4C3)cc2=O)cc1Cl`, the activation was -1.76%. In the case of `CCC(=O)OCCCN1C(=O)CCC12CCC(c1ccccc1)CC2` (stereo not drawn), the activation was -0.68%. Turning to `C=CCN1C(=O)[C@@H](CC(=O)NCC2CCCCC2)[C@]2(C(=O)OC)CCCCC=C12`, the activation is -1.59%.

Regarding `COc1ccc(/C=N/Nc2ncnc3sc4c(c23)CCCC4)cc1O`, the activation was -0.66%. For the compound `O=C(N/N=C/c1sc(N2CCCCC2)nc1-c1cccs1)c1cccnc1`, the activation is -1.2%. In the case of `O=C1CCC2(CCC(c3ccc(Cl)cc3)CC2)N1CCO` (stereo not drawn), the activation is -1.42%. Regarding `COc1ccc(Cl)cc1NC(=O)C(C)N1CCc2ccccc21` (stereo not drawn), the activation is -1.48%. Consider `COc1ccc(O)c(C(=O)c2cnc3onc(C(C)C)c3c2)c1`, for which the activation was -0.89%. For the compound `CCS(=O)(=O)N1Cc2ccccc2CC1C(=O)Nc1nc2ccc(F)cc2s1` (stereo not drawn), the activation was 0.55%. Under `O=S1(=O)c2ccc(Br)cc2OC[C@H](Cc2ccccc2)N1Cc1cn(Cc2ccccc2)nn1` stands -1%; under `Clc1ccc(-c2cc(C3CCNCC3)[nH]n2)c(Cl)c1`, -1.62%. Consider `COc1ccc(C#CCNCc2ccc(OC)cc2OC)cc1`, for which the activation is -1.38%. As for `CCN(CCNC(=O)C1=C(C)C(=O)OC12CCC(C)CC2)c1ccccc1` (stereo not drawn), the activation was 3.96% (active). Next, `O=C(N1CCOCC1)N1CC[C@H]2[C@H](CCCN2Cc2ccc(F)cc2)C1`: -1.48%; `O=C(Nc1ccccc1)O/N=C1/CCCc2occc21`: -1.48%; `O=[N+]([O-])c1ccc2oc(-c3cccc(O)c3)nc2c1`: 3.74% (active). Take `Cc1ccc(-n2c(SCC(=O)Nc3cccc4ccccc34)nnc2-c2ccccn2)cc1`: the activation was -1.66%. For the compound `CC(c1c[nH]c2ccccc12)c1c(-c2ccccc2)n(C)c2ccccc12` (stereo not drawn), the activation is -0.45%.

On to `O=C(c1cc(COc2ccc(F)cc2F)on1)N1CCOCC1`, for which the activation was 0.37%.

In the case of `CC(CCN1CCC(C(O)(c2ccccc2)c2ccccc2)CC1)Oc1ccc(Cl)cc1` (stereo not drawn), the activation was -0.71%.
